The structures appear in SMILES notation. Unmarked numbers belong to inactive results. Inconclusive results are not listed. Calls of active or inactive are those of the source. Unless noted, the call rests on the fitted dose curve; in most records, active means well fitted curve in the direction sought with a large enough effect in the repeat runs; inconclusive means weak or mixed curves; inactive means no such curve, though single readings can be large; an effect the other way counts as inactive or inconclusive.

Drawing on PubChem BioAssay (Tox21), this text covers Potency for 25 compounds.

Test [1] addresses Acetylcholinesterase (Homo sapiens) (UniProt P22303). Briefly: Acetylcholinesterase (AChE) small molecule antagonists: fluorescence cell-based qHTS assay (AID 1347398; calls by dose curve; further: nearly all actives have a fitted effect of over 50% in size; further: potency means the concentration at half of the fitted maximal effect). To be noted: Potency: AChE activity. In outline: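 SH-SY5Y, 2,000 cells/well, attached overnight; cmpd 30 min 37 C; acetylthiocholine/Thiolite Green cocktail 40 min RT; fluorescence Ex/Em 490/520 nm.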
Test [2] shares this target. Briefly: Acetylcholinesterase (AChE) small molecule antagonists: enzyme-based qHTS assay with human liver microsomes (AID 1347399; calls by dose curve; further: nearly all actives have a fitted effect of over 60% in size; further: potency means the concentration at half of the fitted maximal effect). The following applies: Potency: qHTS inhibition. In short, it runs like this: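 Recombinant human AChE (50 mU/mL in the enzyme mix) and human liver microsomes (0.25 mg/mL final) were preincubated with compound and NADPH (0.25 mg/mL final) for 30 min at 37 C. Acetylthiocholine/DTNB was then added; thiocholine was read colorimetrically after 10 min at room temperature.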
(In general: qHTS replaces the single test concentration by a dilution series.)

The target of test [3] is Cytochrome P450 2C19 (Homo sapiens) (UniProt P33261). As to the kind of experiment: Cytochrome P450 Family 2 Subfamily C Member 19 (CYP2C19) small molecule antagonists: luciferase reporter qHTS assay (AID 1671197). Further: nearly all actives have a fitted effect of over 65% in size. Further: potency means the concentration at half of the fitted maximal effect. In short, it runs like this: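 Enzyme-substrate mix with proluciferin substrate (P450-Glo CYP2C19 system) preincubated with compounds 10 min at room temperature; NADPH regeneration solution added, 37C for 1 h; detection reagent stops reaction, luminescence read after 20 min. Ketoconazole positive control.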
Sequence of Cytochrome P450 2C19 (Homo sapiens) (P33261 whole entry, looked up): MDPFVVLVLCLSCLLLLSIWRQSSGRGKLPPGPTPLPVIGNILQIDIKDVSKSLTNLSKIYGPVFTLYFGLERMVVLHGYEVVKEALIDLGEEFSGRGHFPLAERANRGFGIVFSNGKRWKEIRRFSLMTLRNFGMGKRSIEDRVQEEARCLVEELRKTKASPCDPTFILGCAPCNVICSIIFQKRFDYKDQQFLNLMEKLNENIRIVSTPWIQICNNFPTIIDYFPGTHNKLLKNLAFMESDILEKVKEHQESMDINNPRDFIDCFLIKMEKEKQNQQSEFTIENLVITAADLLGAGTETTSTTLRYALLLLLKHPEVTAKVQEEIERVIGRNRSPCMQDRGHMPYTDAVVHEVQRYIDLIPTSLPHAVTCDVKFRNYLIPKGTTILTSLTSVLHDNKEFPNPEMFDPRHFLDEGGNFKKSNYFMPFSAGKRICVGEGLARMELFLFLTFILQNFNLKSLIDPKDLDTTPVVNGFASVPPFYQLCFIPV
On the technique in general: Reporter assays use an easily measured gene product as a stand-in for the process of interest.

Test [4] has as its target Cytochrome P450 1A2 (Homo sapiens) (UniProt P05177). Briefly: Cytochrome P450 Family 1 Subfamily A Member 2 (CYP1A2) small molecule antagonists: luciferase reporter qHTS assay (AID 1671199). Further: nearly all actives have a fitted effect of over 50% in size. Further: potency means the concentration at half of the fitted maximal effect. In short, it runs like this: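 Steps: enzyme-substrate mix dispensed; test compounds and furafylline control pinned in; 10 min room temperature; NADPH regeneration solution added, 1 h; reaction stopped with luciferin detection reagent; luminescence read after 20 min.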

The target of test [5] is Voltage-gated inwardly rectifying potassium channel KCNH2 (Homo sapiens) (UniProt Q12809). As to the kind of experiment: Human Ether-a-go-go-Related Gene (hERG) channel small molecule antagonists: fluorescence cell-based qHTS assay (AID 1671200).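 Further: hERG-expressing U2OS cells given a thallium stimulus after FluxOR II dye loading; series mostly up to about 77 µM; nearly all actives have a fitted effect of over 50% in size.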 In outline:
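hERG-U2OS cells plated overnight at 37 C, loaded with FluxOR II dye 1 h at RT in dark; after 10 min, thallium stimulus added. Fluorescence (480/540 nm) read kinetically for 2 min at 1 s intervals.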
(In general: Block of hERG is tested as a sign of cardiac risk.)

Test [6] concerns the target Cytochrome P450 3A4 (Homo sapiens) (UniProt P08684). Briefly: Cytochrome P450 Family 3 Subfamily A Member 4 (CYP3A4) small molecule antagonists: luciferase reporter qHTS assay (AID 1671201). Further: nearly all actives have a fitted effect of over 50% in size. Further: potency means the concentration at half of the fitted maximal effect. In outline:
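P450-Glo CYP3A4 luminescent assay: compounds preincubated 10 min at room temperature with enzyme and proluciferin substrate, NADPH regeneration added, 1 h room-temperature reaction, stopped with luciferin detection reagent; luminescence read after 20 min. Ketoconazole positive control.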

Test [7] has as its target Cytochrome P450 2C9 (Homo sapiens) (UniProt P11712). As to the kind of experiment: Cytochrome P450 Family 2 Subfamily C Member 9 (CYP2C9) small molecule antagonists: luciferase reporter qHTS assay (AID 1671198). Further: nearly all actives have a fitted effect of over 50% in size. Further: potency means the concentration at half of the fitted maximal effect. In short, it runs like this:
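P450-Glo proluciferin substrate with CYP2C9 enzyme; 10 min RT preincubation, then NADPH regeneration 1 h at 37C; luciferin detection reagent 20 min RT, luminescence in relative luminescence units.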

Test [8] addresses Cytochrome P450 2D6 (Homo sapiens) (UniProt P10635). Briefly: Cytochrome P450 Family 2 Subfamily D Member 6 (CYP2D6) small molecule antagonists: luciferase reporter qHTS assay (AID 1671196). Further: nearly all actives have a fitted effect of over 50% in size. Further: potency means the concentration at half of the fitted maximal effect. In short, it runs like this: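 Test chemicals meet CYP2D6 plus proluciferin substrate (10 min, RT); NADPH regenerating solution then drives turnover for 1 h. Detection reagent halts the reaction; luminescence measured after 20 min.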

Sequence of Cytochrome P450 1A2 (Homo sapiens) (P05177 whole entry, looked up): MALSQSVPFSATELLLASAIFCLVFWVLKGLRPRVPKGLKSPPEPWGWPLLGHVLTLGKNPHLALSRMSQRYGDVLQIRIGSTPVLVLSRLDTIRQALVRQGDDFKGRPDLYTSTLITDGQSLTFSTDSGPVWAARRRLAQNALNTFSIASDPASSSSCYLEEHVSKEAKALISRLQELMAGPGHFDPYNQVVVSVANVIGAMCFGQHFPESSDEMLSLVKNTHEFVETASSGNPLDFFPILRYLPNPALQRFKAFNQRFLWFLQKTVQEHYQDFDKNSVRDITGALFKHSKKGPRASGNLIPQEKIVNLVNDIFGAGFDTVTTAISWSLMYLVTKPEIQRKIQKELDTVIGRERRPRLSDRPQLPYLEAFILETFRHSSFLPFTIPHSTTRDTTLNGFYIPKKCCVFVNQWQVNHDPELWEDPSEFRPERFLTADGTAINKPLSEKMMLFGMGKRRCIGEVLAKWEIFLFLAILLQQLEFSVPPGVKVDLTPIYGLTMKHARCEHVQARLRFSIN
Sequence of Cytochrome P450 2D6 (Homo sapiens) (P10635 whole entry, looked up): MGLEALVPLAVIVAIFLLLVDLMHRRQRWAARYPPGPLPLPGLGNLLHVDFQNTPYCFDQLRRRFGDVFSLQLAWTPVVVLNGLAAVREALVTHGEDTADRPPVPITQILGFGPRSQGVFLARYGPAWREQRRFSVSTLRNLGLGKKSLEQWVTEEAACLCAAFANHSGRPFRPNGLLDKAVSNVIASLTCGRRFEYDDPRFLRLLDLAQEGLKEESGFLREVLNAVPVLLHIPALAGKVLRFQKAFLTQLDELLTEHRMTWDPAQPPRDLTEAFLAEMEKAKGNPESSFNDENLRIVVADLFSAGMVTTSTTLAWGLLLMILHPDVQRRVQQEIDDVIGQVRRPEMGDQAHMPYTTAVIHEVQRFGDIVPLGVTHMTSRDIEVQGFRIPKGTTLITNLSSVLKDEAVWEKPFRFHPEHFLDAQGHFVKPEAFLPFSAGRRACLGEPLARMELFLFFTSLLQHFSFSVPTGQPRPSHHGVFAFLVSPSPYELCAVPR
Sequence of Acetylcholinesterase (Homo sapiens) (P22303 whole entry, looked up): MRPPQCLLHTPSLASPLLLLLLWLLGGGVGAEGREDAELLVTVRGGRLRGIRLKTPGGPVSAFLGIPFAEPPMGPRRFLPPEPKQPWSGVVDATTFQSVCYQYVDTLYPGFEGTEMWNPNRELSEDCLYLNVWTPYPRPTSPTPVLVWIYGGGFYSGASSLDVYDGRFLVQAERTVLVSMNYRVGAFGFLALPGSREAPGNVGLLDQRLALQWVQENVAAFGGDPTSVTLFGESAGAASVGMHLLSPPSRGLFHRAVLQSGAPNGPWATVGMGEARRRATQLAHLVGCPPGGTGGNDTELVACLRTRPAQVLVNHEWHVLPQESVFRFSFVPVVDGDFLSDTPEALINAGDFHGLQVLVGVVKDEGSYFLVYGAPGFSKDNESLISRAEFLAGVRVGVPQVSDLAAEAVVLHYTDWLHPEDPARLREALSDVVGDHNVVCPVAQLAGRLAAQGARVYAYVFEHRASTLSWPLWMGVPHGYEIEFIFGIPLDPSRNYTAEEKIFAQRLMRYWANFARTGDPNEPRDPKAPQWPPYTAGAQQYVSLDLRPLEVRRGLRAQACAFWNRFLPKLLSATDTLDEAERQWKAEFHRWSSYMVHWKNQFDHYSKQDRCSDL
Sequence of Cytochrome P450 3A4 (Homo sapiens) (P08684 whole entry, looked up): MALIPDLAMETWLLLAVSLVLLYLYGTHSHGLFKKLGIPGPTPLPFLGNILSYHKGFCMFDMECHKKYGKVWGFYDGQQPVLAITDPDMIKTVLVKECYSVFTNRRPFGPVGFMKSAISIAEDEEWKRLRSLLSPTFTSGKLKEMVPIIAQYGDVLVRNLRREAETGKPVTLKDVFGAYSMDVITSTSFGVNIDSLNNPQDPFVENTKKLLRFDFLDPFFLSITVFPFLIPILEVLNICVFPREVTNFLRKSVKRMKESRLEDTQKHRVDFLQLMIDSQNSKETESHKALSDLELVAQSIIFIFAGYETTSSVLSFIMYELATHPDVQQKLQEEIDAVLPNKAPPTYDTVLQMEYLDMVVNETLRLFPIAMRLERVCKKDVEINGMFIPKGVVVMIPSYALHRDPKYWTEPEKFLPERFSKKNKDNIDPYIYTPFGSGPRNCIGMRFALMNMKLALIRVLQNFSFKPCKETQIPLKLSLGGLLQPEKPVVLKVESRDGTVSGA
Sequence of Voltage-gated inwardly rectifying potassium channel KCNH2 (Homo sapiens) (Q12809 whole entry, looked up): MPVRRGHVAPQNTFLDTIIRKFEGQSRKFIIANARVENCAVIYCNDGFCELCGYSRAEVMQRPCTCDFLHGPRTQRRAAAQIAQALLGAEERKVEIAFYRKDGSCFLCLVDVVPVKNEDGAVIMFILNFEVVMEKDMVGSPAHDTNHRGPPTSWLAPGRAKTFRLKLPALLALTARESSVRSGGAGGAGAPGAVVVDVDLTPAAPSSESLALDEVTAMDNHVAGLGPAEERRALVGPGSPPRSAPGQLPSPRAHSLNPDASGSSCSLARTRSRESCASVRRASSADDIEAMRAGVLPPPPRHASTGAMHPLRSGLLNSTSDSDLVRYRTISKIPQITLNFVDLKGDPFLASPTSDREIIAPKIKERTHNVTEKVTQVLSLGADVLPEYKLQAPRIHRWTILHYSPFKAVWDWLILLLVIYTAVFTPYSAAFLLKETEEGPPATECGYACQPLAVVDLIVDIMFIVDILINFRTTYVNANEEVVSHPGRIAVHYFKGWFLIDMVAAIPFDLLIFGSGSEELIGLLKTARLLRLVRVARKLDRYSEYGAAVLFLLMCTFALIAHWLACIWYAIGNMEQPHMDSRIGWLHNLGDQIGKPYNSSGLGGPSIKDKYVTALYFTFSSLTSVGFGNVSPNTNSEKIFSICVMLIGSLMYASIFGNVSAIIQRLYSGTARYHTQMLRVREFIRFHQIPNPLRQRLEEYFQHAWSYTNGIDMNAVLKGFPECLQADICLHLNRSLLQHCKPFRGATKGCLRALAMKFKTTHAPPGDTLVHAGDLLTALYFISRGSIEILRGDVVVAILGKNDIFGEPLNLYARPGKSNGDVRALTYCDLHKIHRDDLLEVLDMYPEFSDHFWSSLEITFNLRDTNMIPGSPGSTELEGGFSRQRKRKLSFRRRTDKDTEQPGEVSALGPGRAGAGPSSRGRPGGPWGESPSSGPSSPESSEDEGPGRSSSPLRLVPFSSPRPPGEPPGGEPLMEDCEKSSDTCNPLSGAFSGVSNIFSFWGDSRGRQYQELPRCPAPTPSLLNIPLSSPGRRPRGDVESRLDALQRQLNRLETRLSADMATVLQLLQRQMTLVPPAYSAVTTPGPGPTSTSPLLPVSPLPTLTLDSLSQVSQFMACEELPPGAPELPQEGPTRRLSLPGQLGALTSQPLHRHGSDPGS
Sequence of Cytochrome P450 2C9 (Homo sapiens) (P11712 whole entry, looked up): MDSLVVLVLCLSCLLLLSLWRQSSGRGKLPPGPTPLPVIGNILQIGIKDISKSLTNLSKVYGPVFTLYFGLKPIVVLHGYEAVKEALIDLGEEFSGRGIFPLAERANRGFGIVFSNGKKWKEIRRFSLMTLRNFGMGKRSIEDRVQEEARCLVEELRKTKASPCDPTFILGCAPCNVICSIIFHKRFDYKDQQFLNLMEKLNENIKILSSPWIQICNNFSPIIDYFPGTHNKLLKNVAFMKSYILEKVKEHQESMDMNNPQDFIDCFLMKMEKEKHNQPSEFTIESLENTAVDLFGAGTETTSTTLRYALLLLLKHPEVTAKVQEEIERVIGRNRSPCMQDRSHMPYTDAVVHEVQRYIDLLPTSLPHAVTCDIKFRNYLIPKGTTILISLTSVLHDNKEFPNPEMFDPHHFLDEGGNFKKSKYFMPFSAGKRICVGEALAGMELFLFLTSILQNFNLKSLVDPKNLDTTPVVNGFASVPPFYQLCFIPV

For the compound `CCCCOP(=O)(O)OCCCC`, the Potency entry in test [1], in test [2], in test [4], in test [5] and in test [6] was “inactive” throughout. For the same compound, in test [3], the Potency was 56.4 µM (active).

As for `c1ccc(N2CCNCC2)cc1`, the Potency result in test [1], in test [2], in test [7], in test [5] and in test [6] was “inactive” in each case.

Consider `CCS(=O)(=O)C(C)(C)S(=O)(=O)CC`, for which the Potency entry in test [1], in test [2], in test [7], in test [4] and in test [6] was “inactive” in each case.

Turning to `CCCCc1c(C)nc(NCC)[nH]c1=O`, the Potency result in test [1], in test [8], in test [7], in test [5] and in test [6] was “inactive” throughout. Further, the Potency is 79.6 µM (active) in test [3] and 17.8 µM (active) in test [4].

Regarding `CCOP(=S)(OCC)Oc1cc(-c2ccccc2)on1`, the Potency in test [1] was 44.8 µM (active); in test [8], 35.6 µM (active); in test [3], 1.59 µM (active); in test [7], 0.502 µM (active); in test [6] it was 1.26 µM (active). The Potency result in test [5] was “inactive”.

`CNCC(=O)c1ccc(O)c(O)c1`: the Potency result in test [1], in test [8], in test [3], in test [7], in test [5] and in test [6] was “inactive” throughout.

Turning to `N#CC(Cl)(Cl)Cl`, the Potency result in test [1], in test [2], in test [7], in test [4], in test [5] and in test [6] was “inactive” in each case.

On to `CC(C)NCC(O)c1ccc(N)c(C#N)c1` (configuration not stated), for which the Potency entry in test [1], in test [2] and in test [5] was “inactive” each time.

With `O=[N+]([O-])c1cccc(O)c1`, the Potency result in test [1], in test [8], in test [7], in test [5] and in test [6] was “inactive” in each case.

`CCCSP(=O)(OCC)Oc1ccc(Br)cc1Cl` (configuration not stated): the Potency in test [1] was 0.866 µM (active); in test [2], 2.74 µM (active); in test [7], 10.9 µM (active); in test [4], 4.34 µM (active). Besides, in test [6], the Potency entry is “inactive”.

Consider `[O]=[Cd]`, for which the Potency result in test [1], in test [8], in test [3], in test [7], in test [4] and in test [5] was “inactive” each time. Moreover, the Potency result in test [6] was “inactive”.

On to `ClCCOCOCCCl`, for which the Potency entry in test [1], in test [2], in test [7] and in test [6] was “inactive” throughout.

On to `COc1ncc(F)c2nc(S(=O)(=O)Nc3c(F)cccc3F)nn12`, for which the Potency result in test [1], in test [8], in test [4] and in test [6] was “inactive” in each case. Moreover, the Potency in test [7] was 22.6 µM (active).

Turning to `CNC(=O)O/N=C(\C)SC`, the Potency in test [1] is 1.26 µM (active); in test [2], 17.8 µM (active). The Potency entry in test [7], in test [5] and in test [6] was “inactive” in each case.

With `CCOP(=O)(OCC)OP(=O)(OCC)OCC`, the Potency entry in test [1], in test [2], in test [7], in test [4], in test [5] and in test [6] was “inactive” each time.

Turning to `CN(N=O)C(N)=O`, the Potency entry in test [1], in test [8], in test [3], in test [7], in test [4] and in test [5] was “inactive” each time. For the same compound, the Potency result in test [6] was “inactive”.

On to `COC(=O)c1c(C(F)F)nc(C(F)(F)F)c(C2=NCCS2)c1CC(C)C`, for which the Potency entry in test [1], in test [2] and in test [5] was “inactive” each time. Besides, the Potency in test [7] was 35.6 µM (active); in test [4], 0.356 µM (active); in test [6], 2 µM (active).

Take `COP(N)(=S)Oc1ccccc1C(=O)OC(C)C` (configuration not stated): the Potency result in test [1] is “inactive”. The Potency was 31.7 µM (active) in test [8]; 0.178 µM (active) in test [3]; 6.33 µM (active) in test [7]; 2 µM (active) in test [4]; 2 µM (active) in test [6].

`O=[N+]([O-])c1ccc(CBr)cc1`: the Potency result in test [1], in test [2], in test [7] and in test [6] was “inactive” in each case.

With `C#C[C@]1(O)C=C[C@H]2[C@@H]3CCC4=CC(=O)CC[C@@H]4[C@H]3CC[C@@]21CC`, the Potency result in test [2], in test [4] and in test [5] was “inactive” each time. Moreover, the values for the Potency in test [3] and in test [7] were 2.75 µM (active) and 4.9 µM (active), respectively.

Turning to `Nc1n[nH]c(N)n1`, the Potency entry in test [1], in test [3], in test [7] and in test [5] was “inactive” each time. Also, the Potency in test [4] was 64.4 µM (active).

With `CCOC(=O)C(c1c(O)c2ccccc2oc1=O)c1c(O)c2ccccc2oc1=O`, the Potency result in test [1], in test [3], in test [5] and in test [6] was “inactive” in each case. Further, the Potency is 2.75 µM (active) in test [7] and 27.5 µM (active) in test [4].

Turning to `C[C@H]1CCC[C@H](O)CCCCCc2cc(O)cc(O)c2C(=O)O1`, the Potency result in test [1] was “inactive”. Besides, the figures for the Potency in test [7] and in test [6] were 31.9 µM (active) and 0.715 µM (active), respectively.

As for `CCOc1nc(C(Cl)(Cl)Cl)ns1`, the Potency result in test [2], in test [8], in test [5] and in test [6] was “inactive” throughout.

Consider `BrCCCCCCBr`, for which the Potency result in test [2], in test [8], in test [5] and in test [6] was “inactive” each time. Also, the Potency in test [4] was 63.3 µM (active).
